{"source": "paper PMC4336329", "about": "(PLoS ONE, 2015)", "note": "Out of some 310,000 compounds screened, about 14,000 (4.5%) showed an effect of 50% or more. Effects have a minus sign here. The entries come from a sample that favours strong results as a whole.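 Further: peak tail current of the secondary pulse compared with the same well before compound.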"}
{"target": "human ether-à-go-go-related gene (hERG) potassium channel (human, UniProt Q12809)", "sequence (Q12809 whole entry, looked up)": "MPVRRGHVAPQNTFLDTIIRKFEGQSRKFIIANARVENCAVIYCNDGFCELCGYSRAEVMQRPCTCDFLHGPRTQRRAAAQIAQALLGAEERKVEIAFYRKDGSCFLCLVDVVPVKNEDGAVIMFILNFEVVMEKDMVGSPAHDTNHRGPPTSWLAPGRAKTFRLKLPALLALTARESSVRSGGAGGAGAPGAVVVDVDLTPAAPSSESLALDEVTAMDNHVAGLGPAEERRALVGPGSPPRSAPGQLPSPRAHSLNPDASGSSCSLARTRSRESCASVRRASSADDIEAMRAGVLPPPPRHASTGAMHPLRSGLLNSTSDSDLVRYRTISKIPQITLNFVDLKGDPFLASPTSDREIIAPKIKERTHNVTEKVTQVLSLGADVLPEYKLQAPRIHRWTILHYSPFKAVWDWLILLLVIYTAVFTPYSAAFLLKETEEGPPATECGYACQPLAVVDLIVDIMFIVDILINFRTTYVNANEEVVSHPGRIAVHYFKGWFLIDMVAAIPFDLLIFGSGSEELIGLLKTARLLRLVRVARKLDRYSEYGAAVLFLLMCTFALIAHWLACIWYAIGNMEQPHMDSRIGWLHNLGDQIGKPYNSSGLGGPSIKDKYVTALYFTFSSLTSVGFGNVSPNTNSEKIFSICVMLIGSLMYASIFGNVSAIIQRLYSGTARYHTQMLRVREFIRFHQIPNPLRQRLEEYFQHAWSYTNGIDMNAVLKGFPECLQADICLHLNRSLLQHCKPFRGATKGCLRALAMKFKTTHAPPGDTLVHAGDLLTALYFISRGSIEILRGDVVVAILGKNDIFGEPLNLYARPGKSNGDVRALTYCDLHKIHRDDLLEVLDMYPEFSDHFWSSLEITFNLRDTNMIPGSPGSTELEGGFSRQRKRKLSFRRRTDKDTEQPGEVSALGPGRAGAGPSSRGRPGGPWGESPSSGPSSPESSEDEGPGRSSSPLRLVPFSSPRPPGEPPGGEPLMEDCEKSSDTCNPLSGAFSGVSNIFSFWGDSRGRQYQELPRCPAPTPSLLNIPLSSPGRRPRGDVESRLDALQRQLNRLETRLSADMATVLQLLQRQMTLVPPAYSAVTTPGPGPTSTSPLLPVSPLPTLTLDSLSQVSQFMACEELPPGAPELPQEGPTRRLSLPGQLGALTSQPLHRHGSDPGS", "assay": "primary screen, population patch clamp on CHO cells stably expressing hERG; higher = less effect of the substance", "units": {"hERG current change (%, negative = inhibition) at 10uM": "%"}}
{"smiles": "Cc1cc2cc(CCNC(=O)CC(C)(C)C)c(=O)[nH]c2cc1C", "hERG current change (%, negative = inhibition) at 10uM": 7.53}
{"smiles": "CCn1c(SC)nnc1C1CCN(CC(=O)Nc2ccccc2N2CCOCC2)CC1", "hERG current change (%, negative = inhibition) at 10uM": -31}
{"smiles": "CC1Cc2ccccc2N1c1ncnc2c1nnn2Cc1ccccc1", "note": "(stereo not drawn)", "hERG current change (%, negative = inhibition) at 10uM": -0.652}
{"smiles": "Cc1ccn2cc(C(=O)N3CCN(c4cnn(-c5ccccc5)c(=O)c4Cl)CC3)nc2c1", "hERG current change (%, negative = inhibition) at 10uM": -46.7}
{"smiles": "COc1cc2c(cc1OC)-c1cc(OCCN3CCOCC3)nc(=O)n1CC2", "hERG current change (%, negative = inhibition) at 10uM": -11.5}
{"smiles": "CCCCCN(C(=O)CCC(=O)OCC(=O)c1ccc(C(C)CC)cc1)c1c(N)n(CCCC)c(=O)[nH]c1=O", "note": "(stereo not drawn)", "hERG current change (%, negative = inhibition) at 10uM": 8.1}
{"smiles": "O=C(NCCN1CCOCC1)/C(=C/c1ccc(Cl)cc1)NC(=O)c1ccccc1", "hERG current change (%, negative = inhibition) at 10uM": -76.5}
{"smiles": "COc1cc(NC(C)=O)c2ncccc2c1[N+](=O)[O-]", "hERG current change (%, negative = inhibition) at 10uM": -5.4}
{"smiles": "Cn1c(CN2CCN(c3ccccc3NS(C)(=O)=O)CC2)nc2ccccc21", "hERG current change (%, negative = inhibition) at 10uM": -61.5}
{"smiles": "CCOC(=O)C1CCCN(C2=NC(=O)/C(=C/c3ccc(N(C)C)cc3)S2)C1", "note": "(stereo not drawn)", "hERG current change (%, negative = inhibition) at 10uM": -24.9}
{"smiles": "OCC1(CCOc2ccccc2)CCN(Cc2ccccc2C(F)(F)F)CC1", "hERG current change (%, negative = inhibition) at 10uM": -34.2}
{"smiles": "CSc1cccc(NC(=S)NCCCN2CCN(c3ccc(F)cc3)CC2)c1", "hERG current change (%, negative = inhibition) at 10uM": -66.7}
{"smiles": "CCc1ccc(CCOc2ccc(CC3SC(=O)NC3=O)cc2)nc1.Cl", "note": "(stereo not drawn)", "hERG current change (%, negative = inhibition) at 10uM": 4.26}
{"smiles": "COc1ccc(C)cc1NC(=O)C(NCC(O)c1ccccc1)c1ccccc1.O=C(O)C(=O)O", "note": "(stereo not drawn)", "hERG current change (%, negative = inhibition) at 10uM": -21.7}
{"smiles": "Cc1ccc(C(=O)Nc2ccc(CN3CCCCC3)cc2)c(C)c1", "hERG current change (%, negative = inhibition) at 10uM": -35.2}
{"smiles": "CCn1cc(CN2CCCC(CO)(Cc3cccc(Cl)c3)C2)cn1", "note": "(stereo not drawn)", "hERG current change (%, negative = inhibition) at 10uM": -10.8}
{"smiles": "CN1CCC(N(C)c2nc(-c3ccccc3)nc3ccccc23)CC1", "hERG current change (%, negative = inhibition) at 10uM": -70.4}
{"smiles": "O=C(CCn1c(=O)c2cccn2c2cccnc21)N1CCN(c2cccc(Cl)c2)CC1", "hERG current change (%, negative = inhibition) at 10uM": -58.8}
{"smiles": "CCOc1ccc(N(C(=O)/C=C/C(=O)Nc2cc(C)on2)C(C(=O)NC2CCCC2)c2ccccc2C)cc1", "note": "(stereo not drawn)", "hERG current change (%, negative = inhibition) at 10uM": -6.96}
{"smiles": "CN(C)[C@@H]1C(=O)C(C(N)=O)=C(O)[C@@]2(O)C(=O)C3=C(O)c4c(O)cccc4[C@@](C)(O)C3[C@H](O)C12.Cl", "note": "(stereo partly drawn)", "hERG current change (%, negative = inhibition) at 10uM": -1.22}
{"smiles": "O=C1C2C3C=CC(C4CC34)C2C(=O)N1Cc1ccco1", "note": "(stereo not drawn)", "hERG current change (%, negative = inhibition) at 10uM": 4.37}
{"smiles": "CN(Cc1ccc(-n2cccn2)cc1)Cc1cn(C)nc1-c1ccccc1F", "hERG current change (%, negative = inhibition) at 10uM": -74.9}
{"smiles": "O=C1CC(Cc2ccc(Cl)cc2)C(=O)N1c1ccccn1", "note": "(stereo not drawn)", "hERG current change (%, negative = inhibition) at 10uM": 1.83}
{"smiles": "COc1cccc(CN2CCc3ccc(NC(=O)CCc4ccc(C)cc4)cc3C2)c1O", "hERG current change (%, negative = inhibition) at 10uM": -52.2}
{"smiles": "CCOC(=O)c1cc(S(=O)(=O)N2CCc3ccccc32)cn1C", "hERG current change (%, negative = inhibition) at 10uM": -0.504}
{"smiles": "Br.CN1CCc2cc(O)c(O)cc2C(c2ccccc2)C1", "note": "(stereo not drawn)", "hERG current change (%, negative = inhibition) at 10uM": -13.6}
{"smiles": "O=C(NC1CCSc2ccccc21)c1ccc(Cl)c(S(=O)(=O)N2CCOCC2)c1", "note": "(stereo not drawn)", "hERG current change (%, negative = inhibition) at 10uM": 7.48}
{"smiles": "COC(=O)CSc1nnc(CSc2nc(C)cc(C)n2)n1Cc1ccco1", "hERG current change (%, negative = inhibition) at 10uM": 7.23}
{"smiles": "O=C(NCCN1CCOCC1)c1cccc(Cl)c1", "hERG current change (%, negative = inhibition) at 10uM": -1.9}
{"smiles": "COc1cc(/C(C)=N/N2CCN(c3ccccc3OC)CC2)ccc1O", "hERG current change (%, negative = inhibition) at 10uM": -9.07}
{"smiles": "Cc1ccccc1CN1CCN(Cc2ccc3cccc(F)c3n2)CC1CCO", "note": "(stereo not drawn)", "hERG current change (%, negative = inhibition) at 10uM": -32.7}
{"smiles": "CC(=O)Nc1ccc(S(=O)(=O)N2CCN(S(=O)(=O)N3CCCCCC3)CC2)cc1", "hERG current change (%, negative = inhibition) at 10uM": 8.41}
{"smiles": "NC(=O)CCn1c(C(=O)c2cccc([N+](=O)[O-])c2)c2ccccc2[n+]1[O-]", "hERG current change (%, negative = inhibition) at 10uM": 4.25}
{"smiles": "CCOc1ccccc1C(c1c(O)nc(SC)[nH]c1=O)c1c(O)nc(SC)[nH]c1=O", "hERG current change (%, negative = inhibition) at 10uM": 5.67}
{"smiles": "COCCCNC(=O)c1ccc(CS(=O)(=O)c2cccc(C(F)(F)F)c2)o1", "hERG current change (%, negative = inhibition) at 10uM": -8.62}
{"smiles": "Cn1c(=O)c2c(nc(N/N=C/c3cccnc3)n2Cc2ccc(F)cc2)n(C)c1=O", "hERG current change (%, negative = inhibition) at 10uM": -16.8}
{"smiles": "COc1ccc(C2C(C#N)=C(N)OC3=C2C(=O)CCC3)cc1Cn1nc(C)c([N+](=O)[O-])c1C", "note": "(stereo not drawn)", "hERG current change (%, negative = inhibition) at 10uM": -13.3}
{"smiles": "O=C(c1ccc2nc3ccccc3c(=O)n2c1)N1CCN(Cc2ccc3c(c2)OCO3)CC1", "hERG current change (%, negative = inhibition) at 10uM": -60.9}
{"smiles": "COc1ccc(NC(=O)NC2CC3CCCC(C2)N3Cc2ccccc2)cc1", "note": "(stereo not drawn)", "hERG current change (%, negative = inhibition) at 10uM": -50.1}
{"smiles": "Cc1ccc(NC(=O)c2cc(S(=O)(=O)N(C)C)ccc2N2CCCC2)cc1S(=O)(=O)N(C)C", "hERG current change (%, negative = inhibition) at 10uM": -26.5}
{"smiles": "CC[n+]1c(/C=C(/C)SC)sc2ccccc21.COS(=O)(=O)[O-]", "hERG current change (%, negative = inhibition) at 10uM": 5.99}
{"smiles": "Cn1c(=O)c2[nH]c(-c3ccc(S(=O)(=O)O)cc3)nc2n(C)c1=O.O", "hERG current change (%, negative = inhibition) at 10uM": 10.2}
{"smiles": "Cc1ccc(N2C(=O)C(Cl)=C(N3CCOCC3)C2=O)c(C)c1", "hERG current change (%, negative = inhibition) at 10uM": 14.6}
{"smiles": "O=C1CN(C(=O)c2ccccc2)C(c2ccccc2)c2cc(F)ccc2N1", "note": "(stereo not drawn)", "hERG current change (%, negative = inhibition) at 10uM": -75.1}
{"smiles": "CCOc1ccccc1CNC(=O)c1ccc(Sc2ccc(Cl)cc2)c(NC(C)=O)c1", "hERG current change (%, negative = inhibition) at 10uM": -19.4}
{"smiles": "Cc1ccc(NC(=O)CSc2nc(=O)n(CCN3CCOCC3)c3c2CCCC3)cc1", "hERG current change (%, negative = inhibition) at 10uM": -27.5}
{"smiles": "COc1ccc(NS(=O)(=O)c2cccc(C(=O)NNC(=O)NCCCl)c2)cc1", "hERG current change (%, negative = inhibition) at 10uM": 20.3}
{"smiles": "CCn1c(Cc2ccccc2)nnc1SCC(=O)c1cccc([N+](=O)[O-])c1", "hERG current change (%, negative = inhibition) at 10uM": -24}
{"smiles": "CC(C)CCn1c(CN2CCN(c3cccc(Cl)c3)CC2)nc2c1c(=O)n(C)c(=O)n2C", "hERG current change (%, negative = inhibition) at 10uM": -5.6}
{"smiles": "CCCn1c(SCC(=O)Nc2nonc2C)nnc1-c1ccoc1C", "hERG current change (%, negative = inhibition) at 10uM": -8.43}
{"smiles": "COC(=O)C1=C(c2ccc(-c3ccccc3)c(F)c2)C[C@@H]2CC[C@H]1N2C(=O)NC(C)C", "hERG current change (%, negative = inhibition) at 10uM": -16.8}
{"smiles": "CCCCNC(=S)NCCN1CCN(C(=S)NCCCC)CC1.Cl", "hERG current change (%, negative = inhibition) at 10uM": -8.2}
{"smiles": "Cc1ccc2[nH]c3c(=O)n(CCN4CCOCC4)cnc3c2c1", "hERG current change (%, negative = inhibition) at 10uM": -17.5}
{"smiles": "C[C@@H]1CN(C2CCN(Cc3nc(C(c4ccccc4)c4ccccc4)no3)CC2)C[C@H](C)O1", "hERG current change (%, negative = inhibition) at 10uM": -38.6}
